Z-score and composite z-score data for twelve compounds are collected here from PubChem BioAssay.

Assay [1] is described as follows: HepG2 liver cancer cell viability effects, profiling panel, resazurin fluorescence, 24 h, PK04 Diversity Set (AID 1172). Further: test concentration not given here. The conditions noted are these: higher = more signal. For orientation: The colour change of resazurin is a common sign of viable cells or microbes.
Assay [2] in a line: basal S. cerevisiae growth modulation, no modifier, primary screen, OD600, strain BY4716, 24 h, basal condition (AID 1173). To be noted: OD600, 24 h, higher = more signal, called active from +8 up or from −8 down.
Assay [3] is described as follows: MM1S myeloma cell viability, profiling panel, resazurin fluorescence, basal, 24 h, PK04 Diversity Set (AID 1174).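 Further: MM1S multiple myeloma cell line; test concentration not given here.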 To be noted: higher = more signal, called active from +8 up or from −8 down.
Assay [4] addresses Dihydroorotate dehydrogenase (quinone), mitochondrial (Plasmodium falciparum (isolate 3D7)) (UniProt Q08210). In words: PfDHODH enzyme inhibitors, primary screen, biochemical, C-terminal His tag, absorbance 600 nm (AID 1175).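 Further: recombinant parasite enzyme with a five histidine tag at its C terminus; test concentration not given here.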 The conditions noted are these: DCIP absorbance 600 nm, higher = more signal, called active from +8 up or from −8 down.
Assay [5] in a line: P. aeruginosa biofilm formation inhibitors, primary screen, strain PAO1, LB-PBS medium, absorbance 600 nm (AID 1176). Further: test concentration not given here. To be noted: P. aeruginosa PAO1 growth/biofilm, A600, 12 h; higher = more signal.
Assay [6] in a line: S. cerevisiae RM11-1a growth modifiers, primary screen, strain RM11-1a, OD600, basal, 24 h (AID 1177).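 Further: cultures grown under basal conditions with no added stressor; test concentration not given here.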 The conditions noted are these: OD600, 24 h, higher = more signal, called active from +8 up or from −8 down.
Assay [7] is described as follows: E. coli acrAB mutant growth effects, primary screen, E. coli filamentation inducers, strain DRC39, OD650, 24 h (AID 1178).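 Further: growth measured as culture turbidity by optical density at 650 nm; test concentration not given here.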 To be noted: higher = more signal, called active from +8 up or from −8 down.
The nature of assay [8]: E. coli acrAB mutant growth effects, primary screen, E. coli filamentation inducers, strain DRC39, OD650, 48 h (AID 1179).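 Further: screen aims at cell division blockers that make cells filament.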 The conditions noted are these: E. coli DRC39 delta-acrAB growth, higher = more signal, called active from +8 up or from −8 down.
A short description of assay [9]: RPMI8226 myeloma cell viability, profiling panel, resazurin fluorescence, basal, 24 h, PK04 Diversity Set (AID 1180).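 Further: RPMI8826 multiple myeloma cell line at 5000 cells per well; test concentration not given here.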 The conditions noted are these: higher = more signal.
Assay [10] concerns the target E3 ubiquitin-protein ligase XIAP (Homo sapiens) (UniProt P98170). The assay is described as follows: XIAP binders, primary screen, biophysical, small-molecule microarray, fluorescence 635 nm (AID 1181).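 Further: score merges 667 nm emission and signal to noise over triplicate slides.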 To be noted: small-molecule microarray binding, higher = more signal.

Activity calls are given as the source filed them. Unless noted, how the calls were made is not given here.

Chain of E3 ubiquitin-protein ligase XIAP (Homo sapiens) (P98170 whole entry, looked up): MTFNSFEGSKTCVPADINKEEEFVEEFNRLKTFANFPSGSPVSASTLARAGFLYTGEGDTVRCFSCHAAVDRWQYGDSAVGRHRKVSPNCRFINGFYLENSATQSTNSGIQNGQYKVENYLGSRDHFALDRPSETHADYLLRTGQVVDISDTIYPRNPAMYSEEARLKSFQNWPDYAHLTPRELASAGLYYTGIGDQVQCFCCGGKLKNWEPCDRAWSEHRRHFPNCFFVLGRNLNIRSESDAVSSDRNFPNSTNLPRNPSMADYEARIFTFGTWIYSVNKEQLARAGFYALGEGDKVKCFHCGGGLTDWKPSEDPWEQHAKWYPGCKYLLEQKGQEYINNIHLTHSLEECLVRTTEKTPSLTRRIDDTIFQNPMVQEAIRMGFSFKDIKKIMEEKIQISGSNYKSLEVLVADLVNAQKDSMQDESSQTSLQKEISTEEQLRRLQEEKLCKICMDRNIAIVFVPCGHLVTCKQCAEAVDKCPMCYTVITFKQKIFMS
Chain of Dihydroorotate dehydrogenase (quinone), mitochondrial (Plasmodium falciparum (isolate 3D7)) (Q08210 whole entry, looked up): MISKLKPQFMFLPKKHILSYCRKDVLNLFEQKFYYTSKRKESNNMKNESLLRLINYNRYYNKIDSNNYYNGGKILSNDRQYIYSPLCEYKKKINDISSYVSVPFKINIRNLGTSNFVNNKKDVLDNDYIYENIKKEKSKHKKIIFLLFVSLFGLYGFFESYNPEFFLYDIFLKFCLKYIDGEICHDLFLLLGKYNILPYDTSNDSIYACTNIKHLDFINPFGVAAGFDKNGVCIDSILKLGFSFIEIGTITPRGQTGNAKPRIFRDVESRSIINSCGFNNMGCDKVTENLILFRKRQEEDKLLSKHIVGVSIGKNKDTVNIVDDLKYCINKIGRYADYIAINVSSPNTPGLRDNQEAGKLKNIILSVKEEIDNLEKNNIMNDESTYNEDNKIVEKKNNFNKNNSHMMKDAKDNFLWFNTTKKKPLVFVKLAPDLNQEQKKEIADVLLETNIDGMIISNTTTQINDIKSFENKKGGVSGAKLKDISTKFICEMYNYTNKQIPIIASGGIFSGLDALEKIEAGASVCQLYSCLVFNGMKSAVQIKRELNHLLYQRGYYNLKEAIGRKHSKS

Take `COCCOC(=O)N1C(=O)[C@@]2(c3cc(C#CCC(C(=O)OC)C(=O)OC)ccc31)[C@H](c1ccc(O)cc1)N1[C@H](c3ccccc3)[C@H](c3ccccc3)OC(=O)[C@H]1[C@@H]2C(=O)NC[C@H](O)c1ccccc1`: the z-score is 1.78 in [1]; -0.149 (inactive) in [2]; 0.6 (inactive) in assay [3]; -0.489 (inactive) in assay [5]; 0.592 (inactive) in assay [6]; 0.416 (inactive) in assay [7]. Besides, the z-score in assay [8] was -0.228 (inactive); in [9] it was -2.51. In addition, the composite z-score in assay [4] was 0.407 (inactive); in assay [10], -0.187.

Turning to `O=C1[C@@]23C=C(Br)[C@H](C[C@@H]2COC3)[C@@]12CO2`, the z-score is -0.198 in assay [1]; -0.237 (inactive) in [2]; -0.402 (inactive) in assay [3]; 0.224 (inactive) in assay [5]; 0.254 (inactive) in assay [6]; -0.417 (inactive) in assay [7]. In addition, the z-score is -0.0396 (inactive) in [8] and -0.373 in assay [9]. For the same compound, the composite z-score in assay [4] was 0.571 (inactive); in assay [10] it was -0.102.

For the compound `Cc1ccc(S[C@]2(C(=O)NCC(C)C)CC(=O)N(C3Cc4ccccc4C3)[C@@H]2c2ccc(CO)cc2I)cc1`, the z-score was 0.0073 in assay [1]; -1.51 (inactive) in assay [2]; -2.16 (inactive) in assay [3]; 0.503 (inactive) in assay [5]; 0.207 (inactive) in assay [6]; -0.0452 (inactive) in [7]. Besides, the z-score in assay [8] was -0.138 (inactive); in [9] it was -2.55. The composite z-score was -0.0634 (inactive) in [4] and -0.214 in assay [10].

Regarding `COc1ccc(C#Cc2ccc3c(c2)[C@]2(C(=O)N3)[C@H](c3ccc(OCCO)cc3)N3[C@H](c4ccccc4)[C@H](c4ccccc4)OC(=O)[C@H]3[C@@H]2C(=O)N2CCc3cc(OC)c(OC)cc3C2)cc1`, the z-score was 0.36 in assay [1]; 2.06 (inactive) in assay [2]; -0.224 (inactive) in assay [3]; 2.68 (inactive) in assay [5]; 2.33 (inactive) in assay [6]; -0.479 (inactive) in assay [7]. Besides, the z-score in [8] was -0.324 (inactive); in assay [9], 0.0844. In addition, the composite z-score was -1.84 (inactive) in assay [4] and 0.107 in assay [10].

Take `CCOC(=O)C[C@H]1[C@H](OC(=O)c2ccc(-c3ccccc3)cc2)[C@@H](NC(=O)Cc2ccc(OC)cc2)c2cc(OCCCO)ccc2N1C(=O)Cc1ccc(OC)cc1`: the z-score in assay [1] was -0.0383; in [2], 0.574 (inactive); in assay [3] it was 0.796 (inactive); in assay [5], 0.149 (inactive); in assay [6], 1.78 (inactive); in assay [7], 1.01 (inactive). The z-score in assay [8] is 0.622 (inactive); in assay [9] it was 0.643. The figures for the composite z-score in assay [4] and in [10] were 0.593 (inactive) and -0.0118, respectively.

Regarding `COCCOC(=O)N1C(=O)[C@@]2(c3cc(C#CCNC(N)=O)ccc31)[C@H](c1ccc(O)cc1)N1[C@H](c3ccccc3)[C@H](c3ccccc3)OC(=O)[C@H]1[C@@H]2C(=O)N1CCN(c2ncccn2)CC1`, the z-score in assay [1] is 0.392; in assay [2], 2.72 (inactive); in assay [3], -0.441 (inactive); in assay [5], 2.81 (inactive); in [6], 3.03 (inactive); in assay [7], -0.123 (inactive). Further, the z-score in assay [8] was 0.0896 (inactive); in assay [9] it was -0.0784. In addition, the figures for the composite z-score in assay [4] and in assay [10] were -0.265 (inactive) and -0.205, respectively.

Turning to `C[C@]1(C(=O)NCC(F)(F)F)c2ccccc2C(=O)N(Cc2ccccc2)[C@H]1c1ccc(CO)cc1`, the z-score in assay [1] is -0.398; in assay [2], 0.0742 (inactive); in assay [3], 0.525 (inactive); in assay [5] it was -0.0807 (inactive); in [6] it was 0.433 (inactive); in assay [7], 0.242 (inactive). Also, the z-score in assay [8] was 0.824 (inactive); in assay [9] it was 0.937. The composite z-score is 0.721 (inactive) in assay [4] and -0.102 in assay [10].

In the case of `COc1ccc(C(=O)Nc2cccc(CN3C(=O)[C@@]4(O[C@@H](CC(=O)N(CCO)Cc5ccccc5)[C@H]([Si](C)(C)c5ccc(OC)cc5)[C@H]4C)c4ccccc43)c2)cc1`, the z-score in assay [1] is -0.0246; in [2], 0.062 (inactive); in assay [3] it was -2.3 (inactive); in [5], 0.711 (inactive); in assay [6] it was 0.621 (inactive); in [7] it was 0.289 (inactive). Further, the z-score in assay [8] is 0.45 (inactive); in [9], -2.67. For the same compound, the composite z-score is -2.25 (inactive) in [4] and -0.0365 in assay [10].

With `CN1C(=O)C2C=CC(C(O)c3ccc(F)cc3)N(NC(=O)OC(C)(C)C)C2C1=O` (stereo not given), the z-score in assay [1] was -1.37; in assay [2], 1.18 (inactive); in [3], -0.67 (inactive); in assay [5] it was 0.503 (inactive); in [6] it was 1.09 (inactive); in assay [7] it was -0.592 (inactive). Moreover, the z-score in assay [8] was -0.764 (inactive); in assay [9], -1.37. Further, the composite z-score in assay [4] was 0.929 (inactive); in assay [10] it was 0.171.

For the compound `O=C(CS)NCCCCCNC(=O)[C@@H]1C[C@@H]2C(=O)N[C@@H](Cc3ccccc3)C(=O)N2[C@@H]1c1cccc(OCCO)c1`, the z-score is -0.528 in assay [1]; 0.0575 (inactive) in assay [2]; -0.513 (inactive) in assay [3]; 0.0067 (inactive) in assay [5]; 0.647 (inactive) in assay [6]; 0.403 (inactive) in assay [7]. Also, the z-score was 0.801 (inactive) in [8] and -0.0412 in [9]. Moreover, the figures for the composite z-score in assay [4] and in assay [10] were -0.148 (inactive) and -0.0911, respectively.

Regarding `[N-]=[N+]=NCc1ccccc1C[C@]1(C(=O)N2CCOCC2)COC(c2ccc(OCCCO)cc2)=N1`, the z-score in assay [1] is 0.0629; in assay [2], -2.42 (inactive); in assay [3], 0.117 (inactive); in assay [5], 0.715 (inactive); in assay [6] it was 1.43 (inactive); in assay [7], 2.56 (inactive). The figures for the z-score in assay [8] and in assay [9] were 1.71 (inactive) and 0.698, respectively. The composite z-score in [4] was 0.42 (inactive); in [10] it was 0.18.

Take `[N-]=[N+]=Nc1ccccc1C[C@]1(C(=O)O)N=C(c2ccc(OCCCO)cc2)O[C@H]1c1ccccc1`: the z-score is -0.0033 in assay [1]; -1.77 (inactive) in assay [2]; -1.1 (inactive) in assay [3]; 0.258 (inactive) in [5]; -0.1 (inactive) in [6]; -0.115 (inactive) in assay [7]. Besides, the figures for the z-score in [8] and in assay [9] were -0.0225 (inactive) and -0.954, respectively. Further, the composite z-score in [4] was 0.502 (inactive); in assay [10], -0.0562.
